Measurements published in PubChem BioAssay (NCI).
About 83,000 compounds went through this panel and 20% of them were active in at least one assay; those are over-represented in the sample as a whole.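 How to read the values: 0–100, growth inhibition (40 = 60% inhibited); 0, no net growth; -100 to 0, cell death (-40 = 40% of starting cells died; -100 = all dead).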 Unmarked numbers belong to inactive results. Active and inactive are the calls of the source. Rule for the calls: active = growth percent below 10; inactive = the rest.

Assays:
Assay in all cases: NCI-60 one-dose screen, 48 h (100 = growth as untreated, 0 = no growth, -100 = all killed)
Conditions in all cases: 10 µM unless noted
[1] = test system: T-47D breast
[2] = test system: BT-549 breast
[3] = test system: MDA-MB-435 melanoma
[4] = test system: SW-620 colon
[5] = test system: MCF7 breast
[6] = test system: HCT-116 colon
[7] = test system: HCC-2998 colon
[8] = test system: KM12 colon
[9] = test system: MDA-MB-468 breast

Q: Which results are given for `CC1(C)CC[C@]2(C(=O)O)CC[C@]3(C)C(=CCC4[C@@]5(C)C[C@@H](O)[C@@H]6OC(c7ccccc7F)OC[C@@]6(C)C5CC[C@]43C)C2C1` (stereo partly specified)?
A: growth [1]: 21.3%; growth [2]: -15.9% (active); growth [3]: 17.4%; growth [4]: 14.6%; growth [5]: 4.83% (active); growth [6]: -0.989% (active); growth [7]: 11.1%; growth [8]: 7.3% (active); growth [9]: 5.82% (active)

Q: What does the source list for `Cc1ccc(Cc2cnc(NC(=O)c3ccc(/C=C4\SC(=S)N(C)C4=O)cc3)s2)cc1`?
A: growth [1]: 23.9%; growth [2]: 37.9%; growth [3]: -18.7% (active); growth [4]: 35.8%; growth [5]: 19.6%; growth [6]: 22.7%; growth [7]: 41.1%; growth [8]: 11.2%; growth [9]: 4.76% (active)

Q: For `CN(C)CCCNC(=O)c1cc(NC(=O)c2cc(NC(=O)c3ccc(C#Cc4ccccc4)cc3)cn2C)cn1C`, which growth [1] is on record?
A: The growth was -14.9% (active).

Q: What about the growth [2] of the same compound?
A: The growth was -15% (active).

Q: And the growth [3]?
A: The growth was -63.3% (active).

Q: And the growth [4]?
A: The growth was -12.9% (active).

Q: And the growth [5]?
A: The growth was -93.3% (active).

Q: And the growth [6]?
A: Its growth is -92.4% (active).

Q: And the growth [7]?
A: Its growth is -90.7% (active).

Q: What about the growth [8] of the same compound?
A: The growth was -64% (active).

Q: What about the growth [9] of the same compound?
A: The growth was -93.8% (active).

Q: Which results are given for `COc1ccc2[nH]cc(-c3nc(N)nnc3-c3cn(C)c4ncccc34)c2c1`?
A: growth [1]: 50.8%; growth [2]: 36.5%; growth [3]: -1.52% (active); growth [4]: 39.4%; growth [5]: 25.6%; growth [6]: 26.7%; growth [7]: 80.2%; growth [8]: 16.6%; growth [9]: 27.6%

Q: With `COc1ccc(/C=N/NC(=O)Cn2nc(Cc3ccc(OC)cc3)c3onc(C)c3c2=O)cc1` as the compound, how does the growth [1] read?
A: The growth was 40.7%.

Q: What about the growth [2] of the same compound?
A: The growth was 36.9%.

Q: And the growth [3]?
A: The growth was 62%.

Q: What about the growth [4] of the same compound?
A: Its growth is 56.6%.

Q: And the growth [5]?
A: The growth was 45%.

Q: What about the growth [6] of the same compound?
A: Its growth is 32.3%.

Q: What about the growth [7] of the same compound?
A: The growth was 6.89% (active).

Q: And the growth [8]?
A: Its growth is 53%.

Q: And the growth [9]?
A: The growth was 67.4%.

Q: Which growth [1] does the source give for `C=C1CCC2C3(C)COC(c4ccc(F)cc4)OC3CCC2(C)C1CC(O)C1=CCOC1=O` (stereo unspecified) here?
A: The growth was 31.6%.

Q: What about the growth [2] of the same compound?
A: The growth was -31.9% (active).

Q: And the growth [3]?
A: The growth was 29.6%.

Q: What about the growth [4] of the same compound?
A: The growth was 2.53% (active).

Q: And the growth [5]?
A: The growth was 12.3%.

Q: What about the growth [6] of the same compound?
A: The growth was -50.2% (active).

Q: What about the growth [7] of the same compound?
A: Its growth is 24.3%.

Q: And the growth [8]?
A: The growth was 49.7%.

Q: And the growth [9]?
A: The growth was 18.8%.

Q: What does the source list for `CN(C)c1ccnc(CNCCSC2(c3ccc(C(F)(F)F)cc3)c3ccccc3C=Cc3ccccc32)c1`?
A: growth [1]: -60.8% (active); growth [2]: -6.19% (active); growth [3]: -78.3% (active); growth [4]: -82.8% (active); growth [5]: -89.2% (active); growth [6]: -37.8% (active); growth [7]: -93.9% (active); growth [8]: -31.5% (active); growth [9]: -57.7% (active)

Q: For `Cc1ccc(S(=O)(=O)c2nc(S(=O)(=O)c3ccc(C)cc3)c(Cl)s2)cc1`, which growth [1] is on record?
A: Its growth is -24.6% (active).

Q: And the growth [2]?
A: The growth was 26.3%.

Q: And the growth [3]?
A: Its growth is 50.5%.

Q: And the growth [4]?
A: Its growth is -63.1% (active).

Q: And the growth [5]?
A: Its growth is -57.1% (active).

Q: And the growth [6]?
A: The growth was -46.2% (active).

Q: And the growth [7]?
A: The growth was 58.8%.

Q: And the growth [8]?
A: The growth was 23.9%.

Q: And the growth [9]?
A: The growth was -78.8% (active).

Q: How did the growth [1] turn out when `Cc1ccc(S(=O)(=O)c2nc(S(=O)(=O)c3ccc(C)cc3)c(N3CCC(O)CC3)s2)cc1` was run?
A: The growth was 60.1%.

Q: And the growth [2]?
A: The growth was 49.5%.

Q: What about the growth [3] of the same compound?
A: The growth was 16.8%.

Q: What about the growth [4] of the same compound?
A: Its growth is 44.7%.

Q: And the growth [5]?
A: The growth was 43.4%.

Q: What about the growth [6] of the same compound?
A: The growth was 53.7%.

Q: What about the growth [7] of the same compound?
A: Its growth is 90.6%.

Q: And the growth [8]?
A: Its growth is 72.6%.

Q: What about the growth [9] of the same compound?
A: Its growth is -20.7% (active).

Q: Which growth [1] does the source give for `CC(C)C(C(=O)O)n1c(O)c(/C=C2/C=c3cc4c(cc3=NC2=O)OCO4)sc1=S` (stereo unspecified) here?
A: Its growth is 103%.

Q: What about the growth [2] of the same compound?
A: Its growth is 111%.

Q: And the growth [3]?
A: The growth was 107%.

Q: What about the growth [4] of the same compound?
A: Its growth is 108%.

Q: What about the growth [5] of the same compound?
A: The growth was 90.4%.

Q: And the growth [6]?
A: The growth was 108%.

Q: And the growth [7]?
A: The growth was 110%.

Q: What about the growth [8] of the same compound?
A: Its growth is 103%.

Q: And the growth [9]?
A: Its growth is 101%.

Q: For `O=C(CSc1nc2ccccc2c(=O)[nH]1)NCCN1CCCCC1`, which growth [1] is on record?
A: Its growth is 100%.

Q: And the growth [2]?
A: The growth was 104%.

Q: What about the growth [3] of the same compound?
A: The growth was 95.1%.

Q: And the growth [4]?
A: Its growth is 97%.

Q: What about the growth [5] of the same compound?
A: The growth was 90.8%.

Q: What about the growth [6] of the same compound?
A: The growth was 104%.

Q: What about the growth [7] of the same compound?
A: Its growth is 108%.

Q: And the growth [8]?
A: Its growth is 98.3%.

Q: What about the growth [9] of the same compound?
A: The growth was 96.9%.

Q: With `Cc1cc2nc3c4ccccc4n(CCNCCN(C)C)c3nc2cc1C` as the compound, how does the growth [1] read?
A: Its growth is 52.2%.

Q: What about the growth [2] of the same compound?
A: Its growth is 23.8%.

Q: And the growth [3]?
A: The growth was 8.22% (active).

Q: What about the growth [4] of the same compound?
A: Its growth is -19.6% (active).

Q: What about the growth [5] of the same compound?
A: Its growth is -28.8% (active).

Q: And the growth [6]?
A: Its growth is -57.8% (active).

Q: What about the growth [7] of the same compound?
A: Its growth is -56.7% (active).

Q: What about the growth [8] of the same compound?
A: Its growth is 27.4%.

Q: And the growth [9]?
A: Its growth is -54.4% (active).

Q: For `CN(C)c1ccnc(CNCCSC2(c3ccc(C(F)(F)F)cc3)c3ccccc3CCc3ccccc32)c1`, which growth [1] is on record?
A: The growth was -55.8% (active).

Q: What about the growth [2] of the same compound?
A: Its growth is -15.2% (active).

Q: What about the growth [3] of the same compound?
A: The growth was -80.6% (active).

Q: What about the growth [4] of the same compound?
A: Its growth is -66% (active).

Q: And the growth [5]?
A: Its growth is -72% (active).

Q: What about the growth [6] of the same compound?
A: Its growth is -82.5% (active).

Q: What about the growth [7] of the same compound?
A: Its growth is -91.6% (active).

Q: And the growth [8]?
A: The growth was -66.3% (active).

Q: What about the growth [9] of the same compound?
A: Its growth is -87.6% (active).

Q: How did the growth [1] turn out when `Brc1ccc(-c2n(Cc3ccc4ccccc4c3)c(-c3ccccc3)c(-c3ccccc3)[n+]2Cc2ccc3ccccc3c2)cc1` was run?
A: Its growth is -76.7% (active).

Q: What about the growth [2] of the same compound?
A: Its growth is -96.7% (active).

Q: And the growth [3]?
A: The growth was -91% (active).

Q: What about the growth [4] of the same compound?
A: Its growth is -86% (active).

Q: What about the growth [5] of the same compound?
A: The growth was -69.8% (active).

Q: What about the growth [6] of the same compound?
A: Its growth is -97.9% (active).

Q: And the growth [7]?
A: Its growth is -88.9% (active).

Q: And the growth [8]?
A: The growth was -93.4% (active).

Q: And the growth [9]?
A: The growth was -71.2% (active).
